Data: PubChem BioAssay AID1159580 (chemical genetic matrix, 2015)
The campaign covered roughly 5,500 compounds. About 2,000 (36%) were called active. Another 18% or so got no clear call; they are omitted. No stated cut-off is given here; in the data, active means normalized growth mostly below about 0.91 (no sharp cut-off); inconclusive means no clear call, values can overlap the other calls; inactive means mostly above about 0.92. The list shows a part of the results.

Experiment: chemical genetic growth profiling, strain panel (AID 1159580);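 further: tested at 20 µM; growth read once vehicle control cultures reached saturation at 30 °C; 1 = growth at the plate median or of vehicle wells; lower values mean less growth of the strain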
Conditions: S. cerevisiae deletion strains, growth OD

Measured: normalized growth

CC1=C(/C=C/C(C)=C/C=C/C(C)=C/C=C/C=C(C)/C=C/C=C(C)/C=C/C2=C(C)C(=O)CCC2(C)C)C(C)(C)CCC1=O
inactive: locus YAL021C, strain ccr4, hits give low values 1.02 | locus YAL026C, strain drs2, hits give low values 0.964 | locus YAL030W, strain snc1, hits give low values 0.981 | locus YBL061C, strain skt5, hits give low values 0.981 | locus YBR009C, strain hhf1, hits give low values 0.941 | locus YBR023C, strain chs3, hits give low values 0.987 | locus YBR171W, strain sec66, hits give low values 0.975 | locus YBR231C, strain swc5, hits give low values 0.982 | locus YBR279W, strain paf1, hits give low values 0.989 | locus YCL011C, strain gbp2, hits give low values 0.96 | locus YCL016C, strain dcc1, hits give low values 1 | locus YCL061C, strain MRC1, hits give low values 1.01 | locus YCL069W, strain vba3, hits give low values 0.975 | locus YCR088W, strain abp1, hits give low values 0.994 | locus YDL005C, strain med2, hits give low values 0.981 | locus YDL040C, strain nat1, hits give low values 0.978 | locus YDR001C, strain nth1, hits give low values 0.986 | locus YDR069C, strain doa4, hits give low values 0.996 | locus YDR137W, strain rgp1, hits give low values 1.03 | locus YDR159W, strain sac3, hits give low values 0.961 | locus YDR195W, strain ref2 0.944 | locus YDR297W, strain sur2, hits give low values 0.995 | locus YDR334W, strain swr1, hits give low values 0.982 | locus YDR335W, strain msn5, hits give low values 0.992 | locus YDR392W, strain spt3, hits give low values 0.92 | locus YEL003W, strain gim4, hits give low values 0.979 | locus YEL037C, strain rad23, hits give low values 0.971 | locus YEL061C, strain CIN8 (second series), hits give low values 0.979 | locus YER015W, strain faa2, hits give low values 0.984 | locus YER016W, strain bim1, hits give low values 1.01 | locus YER111C, strain swi4, hits give low values 0.963 | locus YER155C, strain BEM2 (second series), hits give low values 0.973 | locus YFR010W, strain ubp6, hits give low values 0.971 | locus YGL167C, strain pmr1, hits give low values 0.978 | locus YGL173C, strain kem1, hits give low values 0.99 | locus YGL227W, strain vid30, hits give low values 0.971 | locus YGL240W, strain doc1, hits give low values 1.01 | locus YGL253W, strain hxk2, hits give low values 0.963 | locus YHR013C, strain ard1, hits give low values 0.958 | locus YHR027C, strain rpn1, hits give low values 0.997 | locus YHR142W, strain chs7, hits give low values 1.01 | locus YJL092W, strain hpr5, hits give low values 0.999 | locus YJL095W, strain BCK1 (second series), hits give low values 1 | locus YJL115W, strain asf1, hits give low values 0.98 | locus YJL129C, strain trk1, hits give low values 0.989 | locus YJL154C, strain vps35, hits give low values 0.975 | locus YJL164C, strain tpk1, hits give low values 1.02 | locus YJL166W, strain qcr8, hits give low values 1 | locus YJL187C, strain SWE1, hits give low values 0.985 | locus YKL160W, strain elf1, hits give low values 1.07 | locus YKR026C, strain gcn3, hits give low values 0.977 | locus YKR091W, strain srl3, hits give low values 0.985 | locus YLL001W, strain dnm1, hits give low values 0.997 | locus YLL026W, hits give low values 0.987 | locus YLL041C, strain sdh2, hits give low values 0.998 | locus YLR027C, strain aat2, hits give low values 1.01 | locus YLR221C, strain rsa3, hits give low values 1.01 | locus YLR258W, strain gsy2, hits give low values 0.982 | locus YLR262C, strain YPT6 (second series), hits give low values 1.05 | locus YLR320W, strain mms22, hits give low values 0.99 | locus YLR342W, strain FKS1, hits give low values 0.983 | locus YLR357W, strain rsc2, hits give low values 0.966 | locus YLR370C, strain arc18, hits give low values 0.986 | locus YLR384C, strain iki3, hits give low values 0.998 | locus YML120C, strain ndi1, hits give low values 0.996 | locus YMR058W, strain fet3, hits give low values 0.965 | locus YMR125W, strain sto1, hits give low values 0.92 | locus YMR129W, hits give low values 0.975 | locus YMR205C, strain PFK2, hits give low values 0.937 | locus YMR231W, strain pep5, hits give low values 0.987 | locus YNL071W, strain lat1, hits give low values 0.99 | locus YNL209W, strain ssb2, hits give low values 0.991 | locus YNL248C, strain rpa49, hits give low values 1.03 | locus YNL322C, strain KRE1 (second series), hits give low values 0.989 | locus YNR049C, strain mso1, hits give low values 0.965 | locus YOR001W, strain rrp6, hits give low values 1.03 | locus YOR070C, strain gyp1, hits give low values 1.02 | locus YOR080W, strain dia2, hits give low values 0.993 | locus YOR083W, strain WHI5, hits give low values 1.05 | locus YOR106W, strain vam3, hits give low values 0.986 | locus YOR265W, strain rbl2, hits give low values 1.01 | locus YOR270C, strain vph1, hits give low values 0.871 | locus YOR290C, strain snf2, hits give low values 0.934 | locus YPL051W, strain arl3, hits give low values 1.02 | locus YPL078C, strain atp4, hits give low values 0.997 | locus YPL106C, strain sse1, hits give low values 1.01 | locus YPL240C, strain hsp82, hits give low values 1
